Calls of active or inactive are those of the source. How the source made its calls: active means hit-call score of the fitted dose curve at least 0.9, where 1 is the maximum; inactive means score below 0.9.

This assay can be described thus: APR_HepG2_CellCycleArrest_72hr: Apredica 72-hour HepG2 Assay for Cell Cycle Arrest (AID 2282914). The following applies: high-content imaging, actives raise or lower the signal. As to the method:
APR_HepG2_72hr is a cell-based, multiplexed-readout assay that uses HepG2, a human liver cell line, with measurements taken at 72 hours after chemical dosing in a 384-well plate.APR_HepG2_CellCycleArrest_72hr is one of 10 assay component(s) measured or calculated from the APR_HepG2_72hr assay. It is designed to make measurements of cell phenotype, a form of morphology reporter, as detected with fluorescence intensity signals by HCS Fluorescent Imaging technology.Data from the assay component APR_HepG2_CellCycleArrest_72hr was analyzed into 1 assay endpoint. This assay endpoint, APR_HepG2_CellCycleArrest_72hr, was analyzed with bidirectional fitting relative to DMSO as the negative control and baseline of activity. Using a type of morphology reporter, measures of all nuclear dna for gain or loss-of-signal activity can be used to understand the signaling at the pathway-level as they relate to the gene . Furthermore, this assay endpoint can be referred to as a primary readout, because this assay has produced multiple assay endpoints where this one serves a signaling function. To generalize the intended target to other relatable targets, this assay endpoint is annotated to the cell cycle intended target family, where the subfamily is arrest.
Cells were treated with dimethyl sulfoxide (DMSO) as a solvent control at a final concentration of 0.5% v/v or with compounds in DMSO with a resulting final DMSO concentration of 0.5% v/v. Compound treatment was done at concentrations of 0.39, 0.78, 1.56, 3.12, 6.24, 12.5, 25, 50, 100, and 200 uM in duplicate on each plate. Cells were treated with compounds for 1, 24, or 72 hr. Carbonyl […] m-chloro-phenylhydrazone (CCCP) and taxol were used as positive controls for mitochondrial function and cytoskeletal stability, respectively; DMSO served as the negative control for this experiment. Cells were fixed by the direct addition of 50 uL formaldehyde in Hank's Balanced Salt Solution (HBSS) to a final concentration of 3.7%. After incubation in the fixation medium for 30 min at room temperature (293-298 K), cells were rinsed twice with HBSS and treated with cell permeabilization buffer (16 uL of 0.5% Triton X-100) for 10 min at room temperature (293-298 K) before labeling. For mitochondrial membrane potential and mitochondrial measurements, pre-fixed cells were incubated with 50 uL of MitoTracker Red CMXRos (Invitrogen) at a concentration of 250 nM for 30 min before fixation. In the remaining cases, post-fixed cells were labeled by incubation with a multiplexed mixture of primary antibodies in HBSS for 60 min at room temperature (293-298 K) to detect immunoreactivity of c-Jun (1:500), phospho-histone H3 (1:100), phospho-histone H2A.x (1:200), p53 (1:400), alpha-tubulin (1:200) and Hoechst 33342 (2 ug/mL). Cells were labeled for multiplexed imaging on two separate plates: a) Hoechst 33342, MitoTracker Red, phospho-histone H3, and alpha-tubulin, and b) Hoechst 33342, phospho-histone H2A.x, and c-Jun. A final rinse with HBSS (50 uL) was performed before analysis. The primary and secondary antibodies for the proteins were phospho-histone H3 (rabbit anti-phospho-histone H3 and FITC-donkey anti-rabbit IgG), phospho-histone H2A.x (mouse anti-phospho-histone H2A.x and FITC-donkey anti-mouse IgG), c-Jun (rabbit anti-phospho-c-Jun and Cy3-donkey anti-rabbit IgG), p53 (sheep anti-p53 and Cy5-donkey anti-sheep IgG), alpha-tubulin (mouse anti-alpha-tubulin and Cy5-donkey anti-mouse IgG). These antibodies are available as the CellCiphr HepG2 assay kit (Millipore).Digital images of each well were captured using a Cellomics ArrayScan VTI (Thermo Scientific Cellomics) (0.8 NA objective, 0.63x optical coupler, and XF-93 filter set) at 20x magnification. The images were acquired using the autofocus feature of the ArrayScan instrument, which entails the following steps. First, the camera focuses on channel 1 (Hoechst 33342), where nuclei are identified. Second, a Z offset of 1 um is used for capturing mitochondria (MitoTracker Red). […]
Turning to `CN=C=S`, the AC50 is 54.7 µM (active). Turning to `N#Cc1c(Cl)cccc1Cl`, the compound was classed as inactive. Consider `Nc1cnn(-c2ccccc2)c(=O)c1Cl`, for which the call was inactive. For `CCOP(=S)(OCC)Oc1nc(Cl)n(C(C)C)n1`, the result was inactive.

Regarding `O=c1n(Cl)c(=O)n(Cl)c(=O)n1Cl`, the result was inactive.

With `CS(=O)(=O)c1cc(C(F)(F)F)ccc1C(=O)c1cnoc1C1CC1`, the compound was classed as inactive.

As for `CCN(CC)C(=O)C(C)Oc1cccc2ccccc12` (stereo not given), the concentration at half-maximal activity (AC50) is 106 µM (active). Regarding `O=C(O)c1c(Cl)ccc2cc(Cl)cnc12`, the result was inactive. As for `Cc1nc(N(C)C)nc(OC(=O)N(C)C)c1C`, the outcome was inactive. Consider `Cc1cnc(C2=NC(C)(C(C)C)C(=O)N2)c(C(=O)O)c1` (stereo not given), for which the call was inactive. As to `COc1cc(Cl)c(OC)cc1Cl`, the outcome was inactive. Consider `N#CN=C1SCCN1Cc1ccc(Cl)nc1`, for which the compound was called inactive. Turning to `OC(c1ccc(Cl)cc1)(c1ccc(Cl)cc1)C(Cl)(Cl)Cl`, the compound was called inactive. Regarding `CCCCC(C#N)(Cn1cncn1)c1ccc(Cl)cc1` (stereo not given), the compound was classed as inactive. Consider `CC(C)C1(C)N=C(c2ncccc2C(=O)O)NC1=O` (stereo not given), for which the result was inactive. In the case of `CC1(C)C(C(=O)OC(C#N)c2cccc(Oc3ccccc3)c2)C1(C)C` (stereo not given), the call was inactive. In the case of `CC(C)N1C(=O)N(c2ccccc2)CSC1=NC(C)(C)C`, the call was inactive.

As to `O=C(Nc1ccccc1-c1ccc(Cl)cc1)c1cccnc1Cl`, the outcome was inactive.

Turning to `C=C(C)CN(CC)c1c([N+](=O)[O-])cc(C(F)(F)F)cc1[N+](=O)[O-]`, the outcome was inactive.

As for `Cc1c(COC(=O)[C@@H]2[C@H](/C=C(\Cl)C(F)(F)F)C2(C)C)cccc1-c1ccccc1`, the outcome was inactive. For `CO/N=C(/C1=NOCCO1)c1ccccc1Oc1ncnc(Oc2ccccc2Cl)c1F`, the outcome was inactive. Consider `CN/C(=N\[N+](=O)[O-])NCc1cnc(Cl)s1`, for which the compound was classed as inactive. Turning to `O=P(O)(O)CCCl`, the compound was classed as inactive. On to `COC(=O)N(C(=O)N1CO[C@@]2(C(=O)OC)Cc3cc(Cl)ccc3C2=N1)c1ccc(OC(F)(F)F)cc1`, for which the compound was called inactive. Still for that read-out and setting: with `CCOc1nc(C(Cl)(Cl)Cl)ns1` the entry was “inactive”. Same read-out and setting: with `CC1(C)C(C=C(Cl)Cl)C1C(=O)OC(C#N)c1cccc(Oc2ccccc2)c1` (stereo not given) the entry was “inactive”; with `CCC(C)n1c(=O)[nH]c(C)c(Br)c1=O` (stereo not given), “inactive”. In the case of `CNC(=O)Oc1cccc2ccccc12`, the call was inactive.

Regarding `COc1ccc(-c2ccccc2)cc1NNC(=O)OC(C)C`, the result was inactive. For the compound `CCOP(=O)(OCC)Oc1nc(Cl)c(Cl)cc1Cl`, the call was inactive.

With `CCOc1cc(C(C)(C)C)ccc1C1COC(c2c(F)cccc2F)=N1` (stereo not given), the result was inactive. As to `Nc1c(Cl)c(Cl)nc(C(=O)O)c1Cl`, the result was inactive. Consider `CC(C)N1C(=O)c2ccccc2NS1(=O)=O`, for which the result was inactive.

Turning to `CCNP(=S)(OC)O/C(C)=C/C(=O)OC(C)C` (stereo not given), the compound was called inactive. Still for that read-out and setting: with `O=C1C2CC=CCC2C(=O)N1SC(Cl)(Cl)Cl` (stereo not given) the entry was “inactive”; with `CC(C)Oc1cccc(NC(=O)c2ccccc2C(F)(F)F)c1`, “inactive”.

Consider `CC(C)(C)C(=O)C(Oc1ccc(Cl)cc1)n1cncn1` (stereo not given), for which the AC50 is 82.2 µM (active). `CC1(C)CCC(=Cc2ccc(Cl)cc2)C1(O)Cn1cncn1` (stereo not given): the compound was classed as inactive.

As to `COP(=S)(OC)Oc1ccc([N+](=O)[O-])c(C)c1`, the compound was classed as inactive. For `COCC(C)N(C(=O)CCl)c1c(C)csc1C` (stereo not given), the outcome was inactive.

A word on the AC50: it is the concentration giving half of the maximal activity seen.

The values are drawn from PubChem BioAssay (EPA / NIEHS).
